The source of these data is PubChem BioAssay (NCATS).

The nature of assay [1]: Viability counterscreen for antagonist of constitutive androstane receptor (CAR) against the NCATS DSHEA and TCM libraries (AID 1794837).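 Also: compound exposure lasted 24 h before viability reading; 0% is about no effect.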 Put shortly:
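Viability was measured by CellTiter-Fluor fluorescence (405/540 nm, 1 hr) in HepG2-CYP2B6-hCAR cells. Cells were co-treated 24 hr with 48 uM CITCO (final), antagonist mode, and test substances.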
(In general: A counterscreen serves to expose hits that act by an unwanted route or on another target.)

The nature of assay [2]: Viability counterscreen for agonist of constitutive androstane receptor (CAR) against the NCATS DSHEA and TCM libraries (AID 1794838). Also: 0% is about no effect. The method in brief: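 Cell viability, from CellTiter-Fluor fluorescence (405/540 nm), was scored after a 24 h, 37C exposure of HepG2 cells carrying CYP2B6 reporter and hCAR to test substances in presence of 0.75 uM PK11195.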
Assay [3] addresses Nuclear receptor subfamily 1 group I member 3 (Homo sapiens) (UniProt Q14994). In words: Primary qHTS for agonist of constitutive androstane receptor (CAR) against the NCATS DSHEA and TCM libraries (AID 1794839).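 Also: HepG2 cells expressing human CAR with a CYP2B6 reporter plus PK11195 antagonist; 0% is about no effect.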 The method in brief:
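Agonist mode in presence of hCAR antagonist PK11195 (0.75 µM final): test substances, 24 h, 37 °C, on HepG2-CYP2B6-hCAR cells. Same-well readouts: fluorescence viability, then ONE-Glo luminescence; CITCO as reference agonist.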
In general terms: Quantitative high-throughput screening tests each substance at several concentrations.

Assay [4] in a line: HepG2 viability counterscreen (readout 2: ATP content) against the NCATS DSHEA and TCM libraries (AID 1794840).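 Also: HepG2 cells exposed to substances for about 24 h; 0% is about no effect.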 Put shortly: (§1)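 Readout 1: cellular protease activity, GF-AFC substrate (25 uM final, 30 min, fluorescence 380/510 nm). Readout 2: ATP content by CellTiter-Glo luminescence after 30 min at RT. Both follow ~24 h exposure of HepG2 cells (1,000/well) to substances.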
The nature of assay [5]: HepG2 viability counterscreen (readout 1: protease activity) against the NCATS DSHEA and TCM libraries (AID 1794841).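 Also: cells exposed to compounds for about 24 h before the protease read; 0% is about no effect.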 The method in brief:
as §1

For assay [6], the target named is Cytochrome P450 3A4 (Homo sapiens) (UniProt P08684). In words: qHTS for inhibitors of CYP3A4 against the NCATS DSHEA and TCM libraries (AID 1919971). Also: potency is read from the fitted curve at half-maximal effect. The method in brief:
(§2)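 Substances were tested against enzyme with a pro-luciferin substrate; minus-enzyme wells served as background. After NADPH-initiated oxidation (30-45 min, RT), light was generated with P450-Glo reagent.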

Assay [7] has as its target Cytochrome P450 2D6 (Homo sapiens) (UniProt P10635). The experiment in a line: qHTS for inhibitors of CYP2D6 against the NCATS DSHEA and TCM libraries (AID 1919972). Also: % is scaled to controls: 0 for no effect and ±100 for the full control effect. Put shortly: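 qHTS, concentration–response format with most substances from 19.5 nM. CYP2D6 + pro-luciferin substrate, 15 min with compound, then 1x NADPH regen, 30–45 min RT dark. Glo detection 30 min, luminescence. Quinidine control.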

Assay [8] concerns the target Cytochrome P450 2C9 (Homo sapiens) (UniProt P11712). In words: qHTS for inhibitors of CYP2C9 against the NCATS DSHEA and TCM libraries (AID 1919973). Also: potency is read from the fitted curve at half-maximal effect. The method in brief:
as §2

Assay [9] in a line: KB-3-1 P-gp reporter qHTS against the NCATS DSHEA and TCM libraries (AID 1919975). Also: 0% is about no effect. The method in brief:
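Cell viability by CellTiter-Glo luminescence following ~72 h compound exposure (concentration-response). Uses parental, non-P-gp-overexpressing KB-3-1 line, 500 cells/well in DMEM/10% FBS, attached ~4 h before dosing.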

Assay [10] addresses Cytochrome P450 1A2 (Homo sapiens) (UniProt P05177). In words: qHTS for inhibitors of CYPIA2 against the NCATS DSHEA and TCM libraries (AID 1919976). Also: series mostly up to about 37 µM; % is scaled to controls: 0 for no effect and ±100 for the full control effect. Put shortly:
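Luminescence read-out: pro-luciferin converted to D-luciferin by CYP1A2, detected with P450-Glo reagent after 30 min RT. Enzyme plus substrate got compounds for 15 min RT; NADPH regeneration solution (final 1x) started a 30-45 min reaction, light-protected.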

Assay [11] is described as follows: qHTS Counterscreen for compound interference against the NCATS DSHEA and TCM libraries (AID 1919978).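 Also: compounds preincubated with 1 µM D-luciferin or buffer before detection reagent; % of control where 0% means no effect.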 To be noted: firefly luciferase detection reagent interference, luminescence. The method in brief: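 With 1 uM D-luciferin or phosphate buffer only, compounds at final 19.5 nM–39.8 uM were incubated for 15 min at room temperature. Luciferase detection reagent was then added, and luminescence was measured after a further 30 min at room temperature.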

A short description of assay [12]: Dual reporter qHTS for agonist of Pregnane X Receptor (hPXR) against the NCATS DSHEA and TCM libraries: Fluorescence readout (AID 1920058). Also: 0% is about no effect. The method in brief: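 Fluorescence read-out for cell viability: CellTiter-Fluor, 1 h at 37 °C, Ex/Em 405/540 nm. This followed ~24 h treatment of hPXR-Luc HepG2 cells with substances in agonist mode.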
Assay [13] has as its target Nuclear receptor subfamily 1 group I member 2 (Homo sapiens) (UniProt O75469). The experiment in a line: Dual reporter qHTS for agonist of Pregnane X Receptor (hPXR) against the NCATS DSHEA and TCM libraries: Luminescence readout (AID 1920059). Also: potency is read from the fitted curve at half-maximal effect. The method in brief: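 hPXR-Luc HepG2 cells, 2000/well in 5% charcoal-stripped FBS medium, attached 5 h, then exposed 24 h at 37C to compounds. Viability by CellTiter-Fluor, then luciferase luminescence with ONE-Glo.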

Assay [14] shares this target. The experiment in a line: Dual reporter qHTS for antagonist of Pregnane X Receptor (hPXR) against the NCATS DSHEA and TCM libraries: Luminescence Readout (AID 1920060).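 Also: HepG2 cells carrying hPXR luciferase reporter stimulated with rifampicin at 2 µM; 0% is about no effect.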 Put shortly: (§3)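 Antagonist mode: rifampicin 2 uM final co-added with compounds to hPXR-LucHepG2 cells for 24 h at 37C. Viability by CellTiter-Fluor, Ex/Em 405/540 nm, 1 h; reporter by ONE-Glo luminescence.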

The nature of assay [15]: Dual reporter qHTS for antagonist of Pregnane X Receptor (hPXR) against the NCATS DSHEA and TCM libraries: Fluorescence Readout (AID 1920061). Also: 0% is about no effect. The method in brief: as §3

Values without a mark were called inactive. Inconclusive results are not listed. Activity calls are given as the source filed them. Calls follow the shape of the dose curve; as a rule, active = well fitted curve in the direction sought with a large enough effect; inconclusive = small, poorly fitted or top-dose-only effect, or another doubt; inactive = no such curve, though single readings can be large; an effect the other way counts as inactive or inconclusive.

Nuclear receptor subfamily 1 group I member 2 (Homo sapiens), sequence (O75469 whole entry, looked up): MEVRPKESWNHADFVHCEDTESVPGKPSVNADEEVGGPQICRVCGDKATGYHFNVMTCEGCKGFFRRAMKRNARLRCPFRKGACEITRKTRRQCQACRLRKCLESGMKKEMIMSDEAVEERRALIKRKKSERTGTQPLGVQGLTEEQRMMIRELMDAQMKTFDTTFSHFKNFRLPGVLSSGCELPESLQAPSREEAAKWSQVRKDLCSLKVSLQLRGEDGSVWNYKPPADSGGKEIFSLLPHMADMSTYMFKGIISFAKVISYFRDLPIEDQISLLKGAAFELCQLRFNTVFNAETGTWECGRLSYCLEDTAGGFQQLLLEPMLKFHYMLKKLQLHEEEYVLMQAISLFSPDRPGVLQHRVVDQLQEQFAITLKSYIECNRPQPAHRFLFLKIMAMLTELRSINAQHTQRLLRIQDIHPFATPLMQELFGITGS
Cytochrome P450 2D6 (Homo sapiens), sequence (P10635 whole entry, looked up): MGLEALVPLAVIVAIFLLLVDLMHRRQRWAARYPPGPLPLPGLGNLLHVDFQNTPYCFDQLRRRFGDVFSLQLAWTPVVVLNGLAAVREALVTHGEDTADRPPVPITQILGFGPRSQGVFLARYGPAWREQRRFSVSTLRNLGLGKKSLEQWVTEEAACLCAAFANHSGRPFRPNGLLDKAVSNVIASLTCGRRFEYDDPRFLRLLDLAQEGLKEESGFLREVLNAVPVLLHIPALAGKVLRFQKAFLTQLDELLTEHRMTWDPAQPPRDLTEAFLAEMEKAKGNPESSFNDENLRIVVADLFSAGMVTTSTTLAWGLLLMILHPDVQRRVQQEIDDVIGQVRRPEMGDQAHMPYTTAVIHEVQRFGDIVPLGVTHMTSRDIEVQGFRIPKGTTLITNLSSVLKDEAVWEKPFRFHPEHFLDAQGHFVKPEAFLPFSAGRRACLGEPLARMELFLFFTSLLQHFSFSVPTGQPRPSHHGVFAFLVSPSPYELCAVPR
Cytochrome P450 1A2 (Homo sapiens), sequence (P05177 whole entry, looked up): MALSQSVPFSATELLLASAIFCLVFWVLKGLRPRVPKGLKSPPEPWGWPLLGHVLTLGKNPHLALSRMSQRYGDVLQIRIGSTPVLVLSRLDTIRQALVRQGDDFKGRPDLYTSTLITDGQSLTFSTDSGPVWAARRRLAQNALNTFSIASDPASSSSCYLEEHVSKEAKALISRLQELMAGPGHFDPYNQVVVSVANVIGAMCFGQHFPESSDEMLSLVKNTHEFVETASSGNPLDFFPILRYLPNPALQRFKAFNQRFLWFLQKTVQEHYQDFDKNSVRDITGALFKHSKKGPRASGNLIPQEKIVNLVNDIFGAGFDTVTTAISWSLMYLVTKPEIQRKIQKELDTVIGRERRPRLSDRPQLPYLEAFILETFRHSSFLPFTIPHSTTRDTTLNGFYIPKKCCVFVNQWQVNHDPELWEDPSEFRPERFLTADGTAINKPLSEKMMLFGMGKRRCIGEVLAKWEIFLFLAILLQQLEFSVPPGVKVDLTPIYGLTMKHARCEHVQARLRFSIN
Cytochrome P450 2C9 (Homo sapiens), sequence (P11712 whole entry, looked up): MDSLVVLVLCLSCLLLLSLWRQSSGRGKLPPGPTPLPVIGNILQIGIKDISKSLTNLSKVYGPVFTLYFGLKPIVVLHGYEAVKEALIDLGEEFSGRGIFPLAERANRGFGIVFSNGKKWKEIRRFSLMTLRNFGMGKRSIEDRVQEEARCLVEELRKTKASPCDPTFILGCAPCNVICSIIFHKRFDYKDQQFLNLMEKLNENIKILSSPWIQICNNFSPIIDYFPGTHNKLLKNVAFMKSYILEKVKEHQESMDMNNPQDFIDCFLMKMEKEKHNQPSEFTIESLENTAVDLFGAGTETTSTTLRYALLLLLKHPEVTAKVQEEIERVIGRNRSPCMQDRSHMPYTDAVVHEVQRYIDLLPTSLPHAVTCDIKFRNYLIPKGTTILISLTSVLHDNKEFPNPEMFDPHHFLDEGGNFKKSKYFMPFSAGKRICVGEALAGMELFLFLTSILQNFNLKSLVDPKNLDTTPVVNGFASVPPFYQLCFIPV
Cytochrome P450 3A4 (Homo sapiens), sequence (P08684 whole entry, looked up): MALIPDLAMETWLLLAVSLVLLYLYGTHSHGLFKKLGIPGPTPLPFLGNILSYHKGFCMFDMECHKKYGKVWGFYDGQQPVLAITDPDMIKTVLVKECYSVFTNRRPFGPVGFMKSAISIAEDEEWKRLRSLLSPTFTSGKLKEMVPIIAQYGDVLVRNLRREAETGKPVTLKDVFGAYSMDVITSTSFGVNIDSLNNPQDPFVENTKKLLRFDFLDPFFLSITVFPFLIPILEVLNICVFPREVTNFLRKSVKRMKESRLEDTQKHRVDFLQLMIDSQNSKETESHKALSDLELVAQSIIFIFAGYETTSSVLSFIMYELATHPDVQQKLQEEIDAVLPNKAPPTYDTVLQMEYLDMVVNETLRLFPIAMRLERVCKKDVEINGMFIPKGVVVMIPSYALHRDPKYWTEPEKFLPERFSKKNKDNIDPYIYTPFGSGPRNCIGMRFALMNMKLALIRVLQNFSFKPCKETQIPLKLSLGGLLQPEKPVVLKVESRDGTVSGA
Nuclear receptor subfamily 1 group I member 3 (Homo sapiens), sequence (Q14994 whole entry, looked up): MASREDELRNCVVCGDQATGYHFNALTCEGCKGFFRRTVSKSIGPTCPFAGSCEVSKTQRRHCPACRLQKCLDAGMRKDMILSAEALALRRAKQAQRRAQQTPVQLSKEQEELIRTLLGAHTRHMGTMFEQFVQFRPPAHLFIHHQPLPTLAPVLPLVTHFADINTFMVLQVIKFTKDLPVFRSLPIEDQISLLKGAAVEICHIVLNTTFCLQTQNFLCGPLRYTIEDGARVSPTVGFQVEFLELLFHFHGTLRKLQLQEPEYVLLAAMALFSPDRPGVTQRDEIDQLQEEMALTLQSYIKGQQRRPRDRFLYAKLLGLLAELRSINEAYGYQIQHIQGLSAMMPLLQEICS

Regarding `O=c1cc(-c2ccc(O)cc2)oc2cc(O[C@@H]3O[C@H](CO)[C@@H](O)[C@H](O)[C@H]3O[C@@H]3OC[C@](O)(CO)[C@H]3O)cc(O)c12`, the outcome in assay [1], in [2], in assay [4], in assay [5], in [9] and in assay [12] was inactive. Further, the call in assay [14] and in [15] was inactive. In addition, the Potency entry in assay [3], in assay [6], in [7], in assay [10] and in assay [13] was “inactive” in each case. The Potency in assay [8] was 8.91 µM (active). For the same molecule, the max response in assay [11] is 5.67%.

Regarding `CC(C)[C@H](C)CC[C@@H](C)[C@H]1CC[C@H]2[C@@H]3CC=C4C[C@@H](O)CC[C@]4(C)[C@H]3CC[C@]12C`, the call in [1], in assay [2], in [4], in assay [5], in [9] and in assay [12] was inactive. The outcome in [14] and in assay [15] was inactive. Besides, the Potency entry in assay [3], in assay [6], in assay [7], in [8], in [10] and in assay [13] was “inactive” in each case. The max response in assay [11] was 2.09%.

As for `C=C1CC[C@H](O)C/C1=C\C=C1/CCC[C@]2(C)[C@@H]([C@H](C)CC[C@H](C)C(C)C)CC[C@@H]12`, the molecule was called inactive in [1], in assay [2], in [4], in [5], in assay [12] and in [14]. Besides, the result in [15] was inactive. Besides, the Potency result in assay [3], in assay [7] and in assay [10] was “inactive” in each case. Moreover, the Potency in assay [6] is 15.8 µM (active); in assay [8] it was 10 µM (active); in [13], 28.2 µM (active). In addition, the max response in assay [11] was -0.676%.

Take `CC(C)(O)[C@@H]1CC[C@](C)([C@@H]2[C@H](O)C[C@]3(C)C4C[C@@H](O[C@H]5O[C@@H](CO)[C@H](O)[C@@H](O)[C@@H]5O)C5C(C)(C)[C@H](O[C@H]6OC[C@H](O)[C@@H](O)[C@@H]6O)CC[C@]56CC46CC[C@@]23C)O1` (stereo not given in full): the outcome in assay [1], in assay [2], in assay [4], in assay [5], in assay [9] and in [12] was inactive. In addition, the molecule was called inactive in assay [14] and in assay [15]. In addition, the Potency entry in [3], in assay [7], in assay [8], in [10] and in [13] was “inactive” throughout. For the same molecule, in assay [11], the max response was 1.31%.

With `CC(C)=CCCC(C)(OC1OC(COC2OC(CO)C(O)C2O)C(O)C(O)C1O)C1CCC2(C)C1C(O)CC1C3(C)CCC(OC4OC(CO)C(O)C(O)C4OC4OC(CO)C(O)C(O)C4O)C(C)(C)C3CCC12C` (stereo not given), the molecule was classed as inactive in assay [1], in assay [2], in assay [4], in assay [5], in assay [9] and in [12]. Moreover, the call in assay [14] and in assay [15] was inactive. Moreover, the Potency entry in [3], in assay [7], in assay [8], in [10] and in [13] was “inactive” each time. In addition, the max response in assay [11] is 2.08%.

As for `O=C(O)CC(O)(C(=O)O)C(O)C(=O)O` (stereo not given), the call in assay [1], in assay [2], in [4], in assay [5], in assay [9] and in assay [12] was inactive. For the same molecule, the molecule was classed as inactive in [14] and in [15]. Besides, the Potency entry in [3], in assay [7], in assay [8], in [10] and in assay [13] was “inactive” each time. The max response in assay [11] is 1.8%.

For `CC1=CCC(=C(C)C)CC1`, the outcome in assay [1], in [2], in assay [4], in assay [5], in [12] and in assay [14] was inactive. Also, the outcome in assay [15] was inactive. Further, the Potency entry in assay [3], in assay [7], in [8], in assay [10] and in assay [13] was “inactive” each time. Moreover, the max response in assay [11] is 2.83%.

For the molecule `O=Cc1ccccc1O`, the call in assay [1], in [2], in assay [4], in assay [5], in assay [12] and in assay [14] was inactive. For the same molecule, the molecule was called inactive in [15]. For the same molecule, the Potency entry in [3], in [6], in assay [7], in assay [8], in assay [10] and in assay [13] was “inactive” throughout. Moreover, the max response in assay [11] is 1.96%.

Regarding `CC(C)c1ccc(C=O)cc1`, the molecule was called inactive in assay [1], in [2], in assay [4], in [5], in assay [12] and in [14]. In addition, in [15], the molecule was called inactive. Also, the Potency entry in [3], in assay [6], in assay [7], in assay [8], in assay [10] and in assay [13] was “inactive” throughout. Moreover, in [11], the max response was -3.36%.

Take `COc1ccc(C(=O)O)cc1`: the call in assay [1], in [2], in assay [4], in assay [5], in [9] and in assay [12] was inactive. Also, the molecule was called inactive in [14] and in assay [15]. Also, the Potency result in [3], in assay [6], in assay [7], in [8], in assay [10] and in assay [13] was “inactive” each time. Besides, the max response in assay [11] is -1.54%.

For `OCCc1ccc(O)cc1`, the call in assay [1], in assay [2], in [4], in [5], in assay [12] and in assay [14] was inactive. For the same molecule, the outcome in assay [15] was inactive. Moreover, the Potency result in assay [3], in assay [6], in [7], in [8], in assay [10] and in assay [13] was “inactive” throughout. Moreover, the max response in assay [11] is -3.57%.

Regarding `C=C1C[C@@]23CC[C@H]4[C@@](C)(CCC[C@@]4(C)C(=O)O[C@@H]4O[C@H](CO)[C@@H](O)[C@H](O)[C@H]4O)[C@@H]2CC[C@]1(O[C@@H]1O[C@H](CO)[C@@H](O)[C@H](O[C@@H]2O[C@H](CO)[C@@H](O)[C@H](O)[C@H]2O)[C@H]1O[C@@H]1O[C@@H](C)[C@H](O)[C@@H](O)[C@H]1O)C3`, the result in [1], in [2], in assay [4], in assay [5], in assay [12] and in assay [14] was inactive. Further, the outcome in assay [15] was inactive. The Potency entry in [3], in assay [6], in assay [7], in assay [8], in assay [10] and in assay [13] was “inactive” each time. In assay [11], the max response was 2.19%.
